# High-throughput results deposited in PubChem BioAssay by National Center for Advancing Translational Sciences (NCATS).
# KB-3-1 cytotox = KB-3-1 parental cell cytotoxicity. KB-3-1 viability, CellTiter-Glo ATP luminescence, 72 h. Potency, µM (titrated, usually from 46.1 µM), most hits filed as cytotoxic. 400,000 tested, 1.4% active; note: % is set by controls: 0 for no effect and ±100 for the full control effect; nearly all actives have a fitted effect of over 60% in size
#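 KB-3-1 cells, DMEM (no phenol red) + 10% FBS; compound by pin transfer, 72 h, 37 °C. Readout: CellTiter-Glo luminescence after 10 min. Data normalized, curve-fitted.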
# KB-V1 cytotox = KB-V1 MDR subline cytotoxicity; KB-V1 MDR cells viability, CellTiter-Glo, 72 h; Potency, µM (doses to about 46.1 µM), hits mostly cytotoxic; 400,000 tested, 3.4% active; AID 1347076; note: % is set by controls: 0 for no effect and ±100 for the full control effect; nearly all actives have a fitted effect of over 60% in size
#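 Cytotoxicity toward P-gp-expressing KB-V1 cells was determined as loss of CellTiter-Glo luminescence after 72 h at 37 degrees C. Compounds were tested in quantitative HTS format across a concentration range, with curves fitted to normalized data.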
# ELG1 DNA repair = blocks ELG1-dependent DNA repair in HEK293T cells; 330,000 tested, 2.3% active; Potency, µM (top dose mostly 46.1 µM), without a hit: top-dose activity change, negative = inhibition, usual class: inhibitors; HEK293T ELG1-luciferase reporter, luminescence, 16 h; DNA damage induced by 5-fluorouridine; note: % is set by controls: 0 for no effect and ±100 for the full control effect; nearly all actives have a fitted effect of over 55% in size
#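 Quantitative HTS, concentration-response format. 2,000 cells/well co-treated with 5-fluorouridine and compound, 16 hr in 5% CO2 at 37 °C; ONE-Glo luminescence read after 30 min.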
# SW480 rereplic = inducers of DNA re-replication in SW480 colon cancer cells; AID 624297; SW480 DNA re-replication, Hoechst DNA content imaging, 48 h; Potency, µM (doses to about 46.1 µM), for the others: at the top dose re-replication activation, actives largely listed as activators; 340,000 tested, 1.8% active; note: % of control where 0% means no effect; nearly all actives have a fitted effect of over 55% in size
#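 Image-based DNA-content assay: after two days of treatment, nuclei were labelled with the DNA dye Hoechst and imaged, and hits were compounds raising the count of nuclei showing high fluorescence intensity.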
# MCF10A rerep = induces DNA re-replication in MCF 10a normal breast cells; MCF 10A DNA re-replication, Hoechst nuclear intensity, 48 h; Potency, µM (doses to about 46.1 µM), inactives show at the highest dose activity, positive = re-replication, hits mostly activators; 350,000 tested, 2.9% active; note: % of control where 0% means no effect; nearly all actives have a fitted effect of over 50% in size
# * = called active by the depositor; i = inactive; ? = inconclusive; / = no result shown. Compounds with a hit are over-represented: about 8.1% of the library has one in this group of screens. Calls come from the whole dose curve; as a rule, active = well fitted curve in the direction sought with a large enough effect; inconclusive = small, poorly fitted or top-dose-only effect, or another doubt; inactive = no such curve, though single readings can be large; an effect the other way counts as inactive or inconclusive. Potency is the fitted concentration of half-maximal effect.
SMILES,KB-3-1 cytotox,KB-V1 cytotox,ELG1 DNA repair,SW480 rereplic,MCF10A rerep
CCN(CC(=O)Nc1ccc2c(c1)OCCO2)C(=O)C1CC(=O)N(c2ccc(OC)cc2OC)C1 (configuration not stated),i,?,-16%,-7%,0%
CC1CCN(c2ccccc2NC(=O)c2ccc([N+](=O)[O-])o2)CC1,i,i,-5%,0%,1%
Cn1cc(C2=C(c3cn(CCCSC(=N)N)c4ccccc34)C(=O)NC2=O)c2ccccc21,4.1µM*,?,/,/,/
CC(C)Cn1nc(C(=O)NCc2ccccc2CN2CCCC2)c2ccccc2c1=O,i,5.8µM*,-17%,0%,1%
CCN1CCc2c(sc(NC(=O)c3ccc(S(=O)(=O)N(C)c4ccccc4)cc3)c2C(=O)NC)C1,i,i,?,?,16µM*
COc1ccc(NC(=S)Nc2nc(CC(=O)Nc3ccccc3OC)cs2)cc1,?,8.2µM*,?,?,21µM*
COc1cc(OC)cc(OC(=O)C2CCN(C(=O)c3ccc(Cl)cc3)CC2)c1,i,i,11%,-5%,3%
COc1ccc(C(=O)CC2(O)C(=O)N(Cc3cccc(C(F)(F)F)c3)c3ccccc32)cc1 (configuration not stated),?,15µM*,/,/,/
CCCCN1C(=O)c2ccc(C(=O)Nc3cccc(C)c3C)cc2C1=O,i,i,19%,-3%,0%
Cc1ccc(S(=O)(=O)N2CCOCC2)cc1NC(=O)COC(=O)Cn1c(C)csc1=O,i,i,?,2%,-1%
CCOC(=O)Cc1nnc(NC(=O)CSc2nnc3c4ccccc4n(C)c3n2)s1,i,i,4%,0.73µM*,?
NC(=O)c1nsc(C(=O)N(c2ccccc2F)C(C(=O)NCc2ccccc2)c2ccc(O)cc2)c1N (configuration not stated),?,i,6.5µM*,-1%,?
Nc1nc(N)c2c(ccc3c2ccn3Cc2cccc([N+](=O)[O-])c2)n1,0.58µM*,1.8µM*,/,/,/
C=CCn1c(SCc2nc3sc4c(c3c(=O)[nH]2)CCCC4)nc2ccccc2c1=O,i,2.1µM*,0%,-1%,10µM*
Fc1cc(Br)ccc1NC(=S)Nc1ccccc1,?,15µM*,?,-6%,?
Cc1cc(NC(=O)c2ccc(-c3ccc(Br)cc3)o2)cc(-c2nc3ncccc3o2)c1O,i,i,/,/,/
CCOc1ccc(NC(=O)[C@@H]2CCCN2C(=O)c2cccs2)cc1S(=O)(=O)N1CCCCC1,i,9.2µM*,-22%,8%,-1%
COc1ccc(-c2cn[nH]c2-c2ccc(OCc3ccccc3)cc2O)cc1OC,?,?,13µM*,?,?
Cc1cc(C(N)=O)c2ccccc2n1,i,i,-13%,-2%,?
COc1cccc(/C=C/c2nc(C#N)c(NCC(C)C)o2)c1,?,?,?,21µM*,3.3µM*
O=C(c1cnn2c1NC(=C1CC1)C=C2C(F)F)N1CCc2ccccc21,?,i,/,/,/
C[C@H](CO)N1C[C@H](C)[C@@H](CN(C)S(C)(=O)=O)Oc2ccc(NC(=O)NC3CCCCC3)cc2C1=O,i,i,?,-3%,-17%
COc1cccc(NC(=O)CSCc2cc(=O)c3ccc(C)c(C)c3[nH]2)c1,i,i,/,/,/
CN(/N=C/c1cccc(Br)c1)C1=NS(=O)(=O)c2ccccc21,i,i,?,-1%,11%
CCOCCn1c(N2CCN(c3ccc(OC)cc3)CC2)nc2c1c(=O)n(C)c(=O)n2C,i,i,?,-8%,-1%
